Data as given in PubChem BioAssay (NCI).
This is part of a sample that, as a whole, favours compounds with a hit. Of some 79,000 tested, about 15% had one in any assay. No stated cut-off is given here; in the data, active means growth inhibition above about 70%; inactive means the rest.

What was measured:
[1] = NCI Yeast Anticancer Drug Screen. Data for the rad50 strain (AID 155);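 further: 0% = growth of vehicle-only cultures of the same strain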; settings: S. cerevisiae rad50 strain growth inhibition; at 50.0 µM; stronger effect = higher value
How it was run: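 Genetically altered yeast (DNA repair pathway); compound treatment; growth inhibition vs vehicle ctrl.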

[2] = NCI Yeast Anticancer Drug Screen. Data for the mec2-1 strain (AID 157); settings: S. cerevisiae mec2-1 strain, at 50.0 µM, stronger effect = higher value
How it was run: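 mec2-1 yeast strain, carrying an alteration in DNA damage repair or cell cycle control, was exposed to compounds; growth inhibition was measured relative to vehicle-treated controls.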

[3] = NCI Yeast Anticancer Drug Screen. Data for the sgs1 mgt1 strain (AID 161);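 further: 0% = growth of cultures given vehicle only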; settings: S. cerevisiae sgs1 mgt1 strain, at 50.0 µM, stronger effect = higher value
How it was run: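 Compounds are added to genetically altered yeast, and growth is compared with cultures given vehicle alone to give percent inhibition.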

[4] = NCI Yeast Anticancer Drug Screen. Data for the cln2 rad14 strain (AID 165);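 further: 0% = growth equal to vehicle treated cultures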; settings: S. cerevisiae cln2 rad14 strain, at 50.0 µM, stronger effect = higher value
How it was run: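 Yeast carrying cln2 and rad14 alterations (cell cycle control and DNA damage repair) were exposed to compounds. Growth inhibition was measured against vehicle-treated controls.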

[5] = NCI Yeast Anticancer Drug Screen. Data for the bub3 strain (AID 167); settings: S. cerevisiae bub3 mutant strain, at 50.0 µM, stronger effect = higher value
How it was run: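 Yeast carrying a defined mutation is treated with each compound, and growth is compared with that of vehicle-exposed cells to give inhibition.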

[6] = NCI Yeast Anticancer Drug Screen. Data for the mlh1 rad18 strain (AID 175); settings: S. cerevisiae mlh1 rad18 strain growth inhibition; at 50.0 µM; stronger effect = higher value
How it was run: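 Growth inhibition of the yeast strain was measured after compound exposure and expressed relative to vehicle-treated controls. The strain carries defined defects in DNA damage repair.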

Measured: growth inhibition

CCc1cccc(CC)c1NC(=O)Nc1cc(Cl)ccc1C
inactive: [1] 1.8% | [2] 6.45% | [3] 5.4% | [4] -8.45% | [5] 30.1% | [6] 7.9%

CCCCn1c(N)n[nH]c1=S
inactive: [1] 20.5% | [2] 8.55% | [3] 1.55% | [4] -52.5% | [5] -7.25% | [6] -5.9%

O=C1CN(N2CCOCC2)CC(=O)N2CCCCN12
inactive: [1] 20.9% | [2] 1.25% | [3] 13.9% | [4] 19.9% | [5] 10.4% | [6] 6.25%

O=c1c(SCc2ccc(Br)cc2)c(SCc2ccc(Br)cc2)cnn1-c1ccccc1
inactive: [1] 22.3% | [2] 4.65% | [3] 13.8% | [4] 34% | [5] 13.4% | [6] 14.8%

CCCCc1ccc(-n2c(C)nc3[nH]cc(C)c3c2=N)cc1
inactive: [1] -1.35% | [2] -10.9% | [3] -3.5% | [4] -1.75% | [5] -2.5% | [6] -3.75%

CC(=O)OCC1OC(n2ccc(NC(=O)Nc3ccn(C4OC(COC(C)=O)C(OC(C)=O)C4OC(C)=O)c(=O)n3)nc2=O)C(OC(C)=O)C1OC(C)=O (stereo not given)
inactive: [1] -2.25% | [2] -11.1% | [3] 8.25% | [4] -5.35% | [5] -2.25% | [6] 10.9%

CCN(CC)CC(OC(C)=O)c1ccc2ccc3ccc(O)cc3c2c1 (stereo not given)
inactive: [1] 15.9% | [2] 7.85% | [3] -7.55% | [4] -5.55% | [5] -3.25% | [6] 19.1%

O=C(NC(Cc1ccccc1)P(=O)(O)c1ccccc1)OCc1ccccc1 (stereo not given)
inactive: [1] -8.45% | [2] -30.5% | [3] -30.2% | [4] 15.7% | [5] 2.3% | [6] -12%

CC1(C)CCCc2c(-c3ccccc3)cc3c4ccccc4cc[n+]3c21
inactive: [1] -8.5% | [2] -5.55% | [3] -14.6% | [4] -21.6% | [5] -5% | [6] -14.1%

Nc1nc(N)c2nc(-c3ccc([N+](=O)[O-])cc3)c(=O)[nH]c2n1
inactive: [1] -9.75% | [2] -8.5% | [3] -2.05% | [4] -11.3% | [5] 29.2% | [6] 14.7%

Nc1ccn([C@@H]2C=C(CO)[C@@H](O)[C@H]2O)c(=O)n1
inactive: [1] -16.1% | [2] -20.6% | [3] -22.5% | [4] -13.3% | [5] -10.4% | [6] -21.9%

Cc1cc2nc(N3CCCCC3)n(C3OC(CO)C(O)C3O)c2cc1C (stereo not given)
inactive: [1] 11% | [2] 10.2% | [3] -0.45% | [4] 10.7% | [5] -8.75% | [6] 13.8%

CC(=O)OCCn1c([N+](=O)[O-])cnc1/C=[N+](/C)[O-]
inactive: [1] 11.2% | [2] 16.9% | [3] 16.8% | [4] 1.9% | [5] 9.85% | [6] 33.3%

CCOC(=O)Nc1cc2c(c(N)n1)N=C(CN(C)c1ccccc1)CN2
inactive: [1] 22.9% | [2] 6.15% | [3] 59.5% | [4] 16.3% | [5] 35% | [6] 30.3%

CC(CC(C(=O)Nc1ccccc1)(c1ccccc1)c1ccccc1)N(C)C (stereo not given)
inactive: [1] -0.2% | [2] -18.2% | [3] 3.55% | [4] -2.15% | [5] -5.1% | [6] 6.2%

CCCc1cc(OC(=O)c2c(O)cc(OC)cc2CCC)cc(O)c1C(=O)O
inactive: [1] 35.1% | [2] 44.1% | [3] 15.9% | [4] 49.2% | [5] 32% | [6] 24.5%

CCCCN(CCCC)CC(O)c1cc(-c2cccc(I)c2)nc2c(Cl)cc(Cl)cc12 (stereo not given)
inactive: [1] 38.6% | [2] 4.4% | [3] -4.75% | [4] -11.1% | [5] -6.15% | [6] 29.3%

CC(C)CCCC(C)C1CCC2C3CCC4CC(N5CCCCC5)CCC4(C)C3CCC12C (stereo not given)
inactive: [1] 5.5% | [2] -9.6% | [3] -16.1% | [4] -20.8% | [5] 4.55% | [6] 17.1%

Cn1c(=O)oc2cc(C(=O)CSC(=S)N3CCCCCC3)ccc21
inactive: [1] -18.3% | [2] -33.1% | [3] -17.6% | [4] -14.8% | [5] -4.8% | [6] -7.6%

Cc1ccc2nc3c(C)c(Cl)c(=O)cc-3sc2c1
inactive: [1] 7% | [2] 19.4% | [3] 7.4% | [4] -0.1% | [5] -2.4% | [6] 36.5%
